From PubChem
Most compounds without a hit are left out; they make up all but 7.3% or so of the library.
HCV inh: inhibitors of hepatitis C virus infection. Huh7.5.1 HCVcc-Cre infection, luciferase reporter, 44 h. Potency, µM (titrated, usually from 41.8 µM), inactives show top-dose activity change, negative = inhibition, actives largely listed as inhibitors. actives 3.4% (n = 340,000). AID 651820; active means well fitted inhibition curve with a large enough effect; inconclusive means small, poorly fitted or top-dose-only effect, or another doubt; inactive means no such curve, though single readings can be large or run the other way; further: potency means the concentration at half of the fitted maximal effect
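Whole-lifecycle infectious HCVcc-Cre system; cells 1,000/well, compound then virus (~0.5 moi) added 4 h after plating, 44 h culture. Luciferase read 15 sec following 15 min substrate incubation, room temp.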
HCMV antiviral: human cytomegalovirus inhibition; actives 4.5% (n = 410,000); HFF cells, HCMV-luciferase reporter, 72 h; active compounds read low; AID 1259415; activity change, negative = inhibition, % at 57.5 µM; in the data active means activity change below about -60%; inconclusive means no clear call, values can overlap the other calls; inactive means above about -39%
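Inhibition of viral replication was scored as loss of reporter luminescence in HFFs infected with HCMV-luciferase (MOI 1 PFU/cell) for 72 h; compounds tested at 2 doses, normalized to buffer and Salinomycin controls.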
VACV mCherry inh: vaccinia inhibition (mCherry reporter) | Vaccinia virus mCherry reporter infection, fluorescence | Potency, µM (titrated, usually from 36.5 µM), for inactives: top-dose activity change, negative = inhibition, actives largely listed as inhibitors | actives 0.63% (n = 310,000); calls by dose curve; tested in A549 cells; further: potency means the concentration at half of the fitted maximal effect; nearly all actives have a fitted effect of over 35% in size
Vaccinia Venus: inhibitors of vaccinia virus (Venus reporter); Vaccinia virus Venus reporter expression, fluorescence; actives 0.46% (n = 330,000); Potency, µM (top dose mostly 36.5 µM), for inactives: at the highest dose activity change, negative = inhibition, most hits filed as inhibitors; AID 720580; calls by dose curve; tested in A549 cells; further: potency means the concentration at half of the fitted maximal effect; nearly all actives have a fitted effect of over 30% in size
FMDV inh: foot and mouth disease virus antiviral activity; Potency, µM (titrated, usually from 57.9 µM), without a hit: at the top dose activity change, negative = inhibition, actives largely listed as inhibitors; actives 1.2% (n = 410,000); FMDV antiviral cell-based qHTS; calls by dose curve; tested in HEK293T cells; further: read-out not given here; potency means the concentration at half of the fitted maximal effect; nearly all actives have a fitted effect of over 45% in size
* marks the source's active call; other numbers are inactive results; i = inactive; ? = inconclusive; . = no result shown; [ ] = another dose, or the depositor's remark. On the % scale 0 is the no-effect control and ±100 the full control effect.

SMILES	HCV inh	HCMV antiviral	VACV mCherry inh	Vaccinia Venus	FMDV inh
CCOC(=O)Cc1csc(NC(=O)/C=C\c2ccccc2Cl)n1	10µM*	14	-10%	-6%	-19%
Cc1nnc(N/N=C/c2c(Cl)cccc2Cl)n1N	?	-17	-22%	-16%	-7%
Cc1cc(C)n2c(SCC(=O)N3CCN(S(=O)(=O)c4ccc(Cl)cc4)CC3)nnc2n1	1%	-73*	-14%	-15%	6%
O=C(Oc1c(Cl)cc(Cl)c2cccnc12)N1CCCCC1	-25%	2	.	.	12%
CC(=O)N(c1ccccc1)c1ccc([N+](=O)[O-])cc1[N+](=O)[O-]	-7%	-11	-17%	-8%	-20%
CN1CC[C@]23c4ccccc4N[C@H]1[C@]21CCN(C)[C@H]3Nc2ccccc21	-3%	-35	-19%	-10%	-24%
O=C(Nc1ccc(F)cc1)C(c1ccccc1OC(F)(F)F)N1CCN(C(=O)c2ccco2)CC1 (configuration not stated)	.	29	5%	-11%	-23%
O=C(C[n+]1ccc2ccccc2c1)c1cccc2ccccc12	?	32	.	.	0%
COC(=O)C1OC2(OC1C(=O)OC)c1ccccc1-c1ccccc12 (configuration not stated)	4%	-36	.	20%	-11%
CCCNC(=O)c1ccc(N2CCC3(CC2)CC(c2cccc(Br)c2)=NO3)c(NC(=O)c2cccc(C)c2)c1	-2%	-17	1%	-14%	-13%
Cc1cccc(N/N=C(\C(N)=O)C2=NC(C)(C)Cc3ccccc32)c1	11µM*	-98*	?	?	25µM*
CN1C(=O)N(CC(=O)Nc2cccc(S(=O)(=O)N(C)c3ccccc3)c2)C(=O)C12CCCCC2	4µM*	-19	-17%	-25%	?
CCNC(=S)NCCC1=c2ccccc2=N/C1=C\c1c(O)n(C)c(=O)n(C)c1=O	-3%	5	.	.	40µM*
CN(c1ccc(C(=O)N/N=C/c2cccc([N+](=O)[O-])c2)cc1)S(=O)(=O)c1ccccc1	13µM*	-10	-20%	-14%	-15%
N#Cc1ccc(CN2CCN(C(=O)C3CC(=O)N(c4ccc5c(c4)OCCO5)C3)CC2)cc1 (configuration not stated)	.	3	i	-13%	?
O=C(O)c1ccc(N/N=C/c2c(F)cccc2Cl)cc1	-10%	?	.	.	32µM*
COc1cc2c(cc1OC)C(COc1ccc(C(C)C)cc1)N(C(=O)c1ccc(S(=O)(=O)N3CCCC3)cc1)CC2 (configuration not stated)	.	-2	5%	-6%	?
COc1ccc(C)cc1NC(=O)NC1CC(=O)N(c2ccc3c(c2)OCCO3)C1 (configuration not stated)	.	-11	6%	-9%	-18%
c1ccc2c(N3CCNCC3)nc(-c3ccoc3)nc2c1	.	.	19%	22%	12%
Cc1ccc(Nc2cc(C)nc3ccc(C)cc23)cc1	?	-39	?	?	-28%
COc1ccc(CNC(=O)CN(c2ccc(C(C)C)cc2)S(=O)(=O)c2c(C)noc2C)cc1	10µM*	-31	.	.	-14%
COc1ccccc1N1CCN(Cc2ccc(O)c3ncccc23)CC1	3.5µM*	-91*	.	.	?
O=C(Nc1ccc(Oc2ccc(Cl)cc2)c(Cl)c1)c1cc(I)cc(I)c1O	32µM*	?	-18%	?	?
Fc1ccccc1-c1csc(=Nc2cccnc2)n1CC1CCCO1 (configuration not stated)	?	?	-11%	-12%	?
COc1ccc(N2CCN(C(=O)COC(=O)CCc3ccccc3OC)CC2)cc1	-1%	-33	-21%	3%	-11%
SMILES	HCV inh	HCMV antiviral	VACV mCherry inh	Vaccinia Venus	FMDV inh
CCCOc1cccc(-c2cc(C(=O)N/N=C/c3cccnc3)c3ccccc3n2)c1	-13%	-83*	i	-2%	?
CC(C)(C)S(=O)N1C[C@H]2CC(=O)C(CCO)=C2[C@@H]1CCO (some centres not stated)	.	16	.	.	.
O=C(Cc1c[nH]c2ccccc12)N1CCC(n2c(C3CCCO3)nc3cc(C(F)(F)F)ccc32)CC1 (configuration not stated)	.	.	-14%	-12%	-6%
N=c1n(CCN2CCCCC2)c2ccccc2n1CC(O)COc1ccc(Cl)cc1Cl (configuration not stated)	.	-99*	-12%[7.34 µM]	-8%[7.34 µM]	-16%
CCCn1nc(NC(=O)c2cccs2)c2cc3cc(C)ccc3nc21	22µM*	25	-21%[7.34 µM]	-24%[7.34 µM]	5%
N=c1c(-c2nc3ccccc3[nH]2)cc(C(=O)c2ccco2)nn1-c1ccccc1	7.9µM*	?	.	.	-24%
Cc1ccc(C(=O)N/N=C/c2ccc(-c3ccccc3[N+](=O)[O-])o2)cn1	-8%	-64*	?	?	-25%
C/C(=N\NC(=O)c1cc(C2CC2)nc2ccccc12)c1ccc(O)cc1O	6.3µM*	-61*	?	-24%	4%
Cc1ccc2oc(C(F)(F)C(F)F)cc(=O)c2c1	17%	34	-14%	-6%	-21%
COCc1c(C(=O)Nc2ccc3nc(N4CCOCC4)sc3c2)oc2ccccc12	?	-12	?	-26%	25µM*
COCCNc1nc(Nc2ccc(C)cc2C)c2sccc2n1	.	-76*	-11%	-29%	?
OC(COC(c1ccccc1)c1ccccc1)CN1CCc2ccccc2C1 (configuration not stated)	?	38	-23%	-14%	-13%
CCCCOc1ccc(-c2c(C#N)c(N)nc(SCC(N)=O)c2C#N)cc1	5µM*	33	.	?	?
Cc1sc(NC(=O)c2ccc(Br)s2)c(C(N)=O)c1C	11µM*	209	.	.	24%
Cc1ccc(OCC(=O)OCc2cc(=O)n3c(C)csc3n2)cc1	.	-2	-16%	-7%	8%
Cc1cccc(C(=O)Oc2c(Br)cc(Br)cc2/C=N/NC(=O)c2ccncc2)c1	0%	-71*	-11%	7%	-8%
CC1CCCCC12NC(=O)N(CC(=O)NCc1ccc3c(c1)OCO3)C2=O (configuration not stated)	12%	-80*	-1%	12%	8%
CCCCOc1c(Cl)cc(C(=O)N(Cc2ccc(C)o2)C2CCS(=O)(=O)C2)cc1Cl (configuration not stated)	.	-110*	-8%	-10%	?
CC(C)(C)c1ccc(C(=O)O/N=C(\N)c2ccccc2)cc1	?	-94*	5%	-6%	0.71µM*
Cc1ccc2c(ccc[n+]2CC(=O)c2ccccc2)c1	10%	63	?	-8%	-18%
CC(C)=C(NC(=O)c1ccccc1)C(=O)Nc1ccc(C(=O)O)cc1	13%	-38	.	.	-7%
CN(C)CCCNC(=O)C(=O)Nc1ccc2c(c1)N(S(=O)(=O)c1cccs1)CCC2	8.9µM*	?	-3%	-22%	2%
